Data on nine molecules can be found in PubChem BioAssay (NCI).

Molecules are shown by their SMILES. About 83,000 compounds went through this panel and 20% of them were active in at least one assay; those are over-represented in the sample as a whole.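 How to read the values: 0–100, growth inhibition (40 = 60% inhibited); 0, no net growth; -100 to 0, cell death (-40 = 40% of starting cells died; -100 = all dead).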 Values without a mark were called inactive. The source made the active and inactive calls. Rule for the calls: active = growth percent below 10; inactive = the rest.

What all share (assay): NCI-60 one-dose screen, 48 h (100 = growth as untreated, 0 = no growth, -100 = all killed)
Holding throughout (conditions): 10 µM unless noted

Assay [1] relates to SR leukemia.
The subject of assay [2] is RPMI-8226 leukemia.
The test system of assay [3] is OVCAR-8 ovarian.
In assay [4] the test system is OVCAR-5 ovarian.
Assay [5] has as its system OVCAR-4 ovarian.
Assay [6] relates to SK-OV-3 ovarian.
The subject of assay [7] is IGROV1 ovarian.
The subject of assay [8] is OVCAR-3 ovarian.
The subject of assay [9] is HS 578T breast.
Assay [10] concerns NCI/ADR-RES ovarian.
Assay [11] relates to T-47D breast.
In assay [12] the test system is BT-549 breast.
Assay [13] concerns SW-620 colon.
Assay [14] deals with MCF7 breast.
In assay [15] the test system is HCT-116 colon.
Assay [16] deals with HCC-2998 colon.
For assay [17], the system named is KM12 colon.
Assay [18] has as its system MDA-MB-468 breast.

As to `CC1=C(C(=O)Nc2ccccc2)C(c2cccc(Cl)c2Cl)n2c(nc3ccccc32)N1` (centres undefined), the growth in [1] is 6.58% (active); in assay [2], 37%; in assay [3], 66.6%; in assay [4], 82.8%; in assay [5] it was 49.4%; in assay [6], 84.3%. For the same molecule, the growth was 54.9% in assay [7]; 42.2% in assay [8]; 66% in assay [9]; 46.3% in assay [10]; 67.4% in [11]; 71% in [12]. Further, the growth was 56.5% in assay [13]; 24.6% in [14]; 29.6% in assay [15]; 25.6% in assay [16]; 32.9% in assay [17].

Consider `S=C(Nc1ccccc1)Nc1ccc(OCc2nc3ccc(Cl)cc3[nH]2)cc1`, for which the growth in assay [1] is 25.9%; in assay [2] it was 66.7%; in assay [3] it was 87.7%; in assay [4], 109%; in assay [5], 78.3%; in assay [6], 97.1%. Also, the growth in assay [7] was 87.9%; in [8] it was 84.9%; in [9] it was 92%; in [10], 83.7%; in assay [11] it was 51.5%; in assay [12], 78.8%. Further, the growth in [13] was 73%; in assay [14] it was 24.8%; in assay [15] it was 77.5%; in assay [16], 104%; in assay [17] it was 74.7%; in [18] it was 12.1%.

Take `O=C1/C(=C/c2cccc3c2OCO3)Cc2c(F)cc(Br)cc21`: the growth in [1] is 104%; in assay [2], 106%; in assay [3], 113%; in assay [4] it was 109%; in assay [5], 105%; in assay [6], 113%. Further, the growth in [7] is 110%; in assay [8], 98.6%; in assay [9], 115%; in [10], 108%; in [11], 95.2%; in assay [12], 123%. The growth is 114% in assay [13]; 84.2% in assay [14]; 104% in [15]; 117% in assay [16]; 110% in assay [17]; 105% in assay [18].

`Cc1ccc(C2CC(c3ccc(NC(=O)Nc4ccccc4)cc3)=NN2c2ccc(S(N)(=O)=O)cc2)cc1` (centres undefined): the growth was -12.7% (active) in assay [1]; -11.5% (active) in [2]; -46.2% (active) in assay [3]; -95.4% (active) in [4]; -87.6% (active) in [5]; -77.6% (active) in [6]. The growth was -93.5% (active) in assay [7]; -75.8% (active) in assay [8]; -28.7% (active) in assay [9]; -66.9% (active) in assay [10]; -74.7% (active) in assay [11]; -79.6% (active) in assay [12]. Moreover, the growth in assay [13] was -83.4% (active); in [14], -82.4% (active); in assay [15], -74.4% (active); in assay [16], -75.4% (active); in [17], -50% (active); in assay [18], -93.4% (active).

Turning to `CCCCNC(=S)Nc1ccc(OCc2nc3ccc(Cl)cc3[nH]2)cc1`, the growth in [1] was 2.29% (active); in assay [2] it was -0.388% (active); in assay [3], 38.7%; in [4], 28.2%; in [5] it was 21.5%; in [6], 75.4%. For the same molecule, the growth in assay [7] was 12.9%; in assay [8], 13.6%; in assay [9], 28.5%; in [10], 21.6%; in assay [11], 22.2%; in assay [12], 31.7%. Also, the growth was 21.8% in assay [13]; 6.29% (active) in [14]; 11.2% in assay [15]; 3.65% (active) in assay [16]; 29.3% in assay [17]; 3.25% (active) in assay [18].

As for `Clc1ccc(Nc2nnc(-c3c[nH]c4ccccc34)o2)cc1`, the growth in [1] is 49.6%; in assay [2], 28.6%; in assay [3] it was 86.1%; in assay [4], 101%; in assay [5] it was 78.6%; in assay [6], 72.2%. The growth in assay [7] was 47.3%; in [8], 102%; in [9] it was 82.5%; in [10], 50.7%; in assay [11], 42%; in [12], 63.7%. Moreover, the growth was 86.1% in [13]; 38.3% in assay [14]; 79.5% in assay [15]; 74.5% in assay [16]; 36% in assay [17].

Take `O=C1c2cccc3c(N4CCN(Cc5ccccc5)CC4)ccc(c23)C(=O)N1c1cccc(-c2nn(-c3ccccc3)cc2-c2nc3ccccc3s2)c1`: the growth in assay [1] was 87.3%; in [2] it was 103%; in assay [3] it was 115%; in assay [4], 107%; in assay [5], 105%; in assay [6] it was 102%. The growth in assay [7] is 89.5%; in assay [8] it was 102%; in [9], 106%; in [10] it was 104%; in [11], 97.6%; in assay [12], 114%. Moreover, the growth is 101% in assay [13]; 88.6% in assay [14]; 100% in assay [15]; 127% in assay [16]; 108% in assay [17]; 95.7% in assay [18].

`COc1ccc(NC(=O)NN2C(=O)c3ccccc3N(C)C2c2ccc(OC)cc2)cc1` (centres undefined): the growth is 88.4% in assay [1]; 99.1% in assay [2]; 103% in assay [3]; 107% in [4]; 96.7% in assay [5]; 101% in [6]. The growth is 108% in assay [7]; 89.8% in assay [8]; 101% in [9]; 92.2% in [10]; 97.1% in assay [11]; 29.9% in [12]. For the same molecule, the growth in assay [13] was 100%; in [14], 94.9%; in [15], 59.4%; in [16], 113%; in assay [17] it was 101%; in [18] it was 102%.

Turning to `O=C(Cc1c(-c2ccccc2[N+](=O)[O-])n(-c2ncnc3c2c(-c2ccccc2)c(-c2ccccc2)n3Cc2ccccc2)[nH]c1=O)c1ccc(Cl)c(Cl)c1`, the growth in assay [1] is 14.2%; in assay [2], -3.03% (active); in assay [3], 25.5%; in assay [4] it was 55.1%; in [5] it was 19.2%; in assay [6], 39.3%. The growth in assay [7] was 25.2%; in assay [8] it was 14.2%; in assay [9], 22%; in assay [10], 50.7%; in assay [11], 6.14% (active); in assay [12], -17.2% (active). Also, the growth in [13] is 31.3%; in assay [14], 11.9%; in assay [15], 13.7%; in [16] it was 24.9%; in assay [18] it was -23.5% (active).
